How the values were obtained:
Assay in all cases: DAPPL (digital affinity profiling via proximity ligation, sequencing); 10 mM Tris-HCl pH 7.5, 50 mM NaCl, 1 mM DTT, 4% glycerol, room temperature, 30 min; GST-TFs on glutathione beads, 16-mer random dsDNA library, 0.1% formaldehyde crosslink after washing; high values mean tight binding
FEV = target: T1, FEV (Homo sapiens, UniProt Q99581 1-238); conditions: protein: recombinant; tags: N-terminal GST; dsDNA, one strand shown
T1 sequence: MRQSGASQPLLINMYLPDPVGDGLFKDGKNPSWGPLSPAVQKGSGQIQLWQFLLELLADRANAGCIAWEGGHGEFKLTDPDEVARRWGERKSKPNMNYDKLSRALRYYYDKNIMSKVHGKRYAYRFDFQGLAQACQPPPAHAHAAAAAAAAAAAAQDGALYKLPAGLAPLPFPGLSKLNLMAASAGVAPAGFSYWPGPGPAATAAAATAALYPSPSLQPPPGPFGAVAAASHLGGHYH
Method in brief: (§1)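 Human transcription factors fused to GST were expressed in yeast, captured on glutathione beads, given DNA barcodes and pooled with a GST-only negative control. Pools were incubated with 200 nmole of a 16-mer random double-stranded DNA library in Tris/NaCl/DTT/glycerol buffer at room temperature for 30 min. They were then washed, crosslinked with 0.1% formaldehyde, proximity-ligated (BsaI/T4 ligase, 1 h, 37 °C), PCR-amplified and sequenced on an Illumina NextSeq500. Binding signal is each 6-mer's read frequency for a factor divided by its frequency for the GST control.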

ETV5 = ETV5 (Homo sapiens, UniProt P41161 1-510); conditions: protein: recombinant; tags: N-terminal GST; dsDNA, one strand shown
Method in brief: as §1

HSF1 = HSF1 (Homo sapiens, UniProt Q00613 1-529); conditions: protein: recombinant; tags: N-terminal GST; chain copies: 3; dsDNA, one strand shown
Method in brief: as §1

SPIC = target: T2, SPIC (Homo sapiens, UniProt Q8N5J4 1-248); conditions: protein: recombinant; tags: N-terminal GST; dsDNA, one strand shown
T2 sequence: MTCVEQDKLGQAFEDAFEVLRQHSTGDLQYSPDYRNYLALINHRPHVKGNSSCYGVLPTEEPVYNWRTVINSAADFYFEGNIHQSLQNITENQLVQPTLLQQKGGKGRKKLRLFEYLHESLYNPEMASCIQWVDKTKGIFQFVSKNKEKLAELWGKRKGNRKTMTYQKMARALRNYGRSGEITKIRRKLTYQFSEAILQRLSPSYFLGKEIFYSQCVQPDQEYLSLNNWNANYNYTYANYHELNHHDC
Method in brief: as §1

ELF4 = ELF4 (Homo sapiens, UniProt Q99607 1-663); conditions: protein: recombinant; tags: N-terminal GST; dsDNA, one strand shown
Method in brief: as §1

ELK4 = target: T3, ELK4 (Homo sapiens, UniProt P28324-2 1-405); conditions: protein: recombinant; tags: N-terminal GST; dsDNA, one strand shown
T3 sequence: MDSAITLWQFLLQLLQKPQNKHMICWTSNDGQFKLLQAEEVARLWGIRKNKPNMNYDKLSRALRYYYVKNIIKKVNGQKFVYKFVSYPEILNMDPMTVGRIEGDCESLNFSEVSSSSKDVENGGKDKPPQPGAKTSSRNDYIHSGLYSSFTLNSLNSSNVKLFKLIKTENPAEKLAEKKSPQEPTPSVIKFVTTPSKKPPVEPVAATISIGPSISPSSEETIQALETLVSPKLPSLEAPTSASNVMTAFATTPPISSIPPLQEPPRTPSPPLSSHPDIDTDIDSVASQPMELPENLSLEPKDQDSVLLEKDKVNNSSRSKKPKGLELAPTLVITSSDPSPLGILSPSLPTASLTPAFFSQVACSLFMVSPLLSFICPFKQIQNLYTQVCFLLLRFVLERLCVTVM
Method in brief: as §1

ETV2 = target: T4, ETV2 (Homo sapiens, UniProt O00321 1-342); conditions: protein: recombinant; tags: N-terminal GST; dsDNA, one strand shown
T4 sequence: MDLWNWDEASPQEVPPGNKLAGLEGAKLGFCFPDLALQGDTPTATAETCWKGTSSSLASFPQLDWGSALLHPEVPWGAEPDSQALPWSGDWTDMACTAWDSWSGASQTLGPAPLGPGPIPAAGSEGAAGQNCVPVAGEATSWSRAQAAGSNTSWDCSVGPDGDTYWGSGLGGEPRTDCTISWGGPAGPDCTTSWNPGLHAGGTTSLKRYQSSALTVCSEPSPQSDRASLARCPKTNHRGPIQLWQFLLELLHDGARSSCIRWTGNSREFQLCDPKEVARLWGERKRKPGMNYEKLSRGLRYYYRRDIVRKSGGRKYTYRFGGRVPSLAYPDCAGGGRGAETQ
Method in brief: as §1

ELF3 = target: T5, ELF3 (Homo sapiens, UniProt P78545 1-371); conditions: protein: recombinant; tags: N-terminal GST; dsDNA, one strand shown
T5 sequence: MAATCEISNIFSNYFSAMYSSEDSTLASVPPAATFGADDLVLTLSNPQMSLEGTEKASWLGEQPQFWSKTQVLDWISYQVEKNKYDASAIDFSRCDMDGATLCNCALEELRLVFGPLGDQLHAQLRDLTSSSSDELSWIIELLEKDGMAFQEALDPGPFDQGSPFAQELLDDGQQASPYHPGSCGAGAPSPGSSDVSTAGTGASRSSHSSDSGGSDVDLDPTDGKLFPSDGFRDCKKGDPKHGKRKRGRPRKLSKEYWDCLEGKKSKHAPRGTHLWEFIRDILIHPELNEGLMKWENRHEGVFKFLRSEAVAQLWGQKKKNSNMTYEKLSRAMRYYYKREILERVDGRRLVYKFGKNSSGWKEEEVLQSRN
Method in brief: as §1

CRX = CRX (Homo sapiens, UniProt O43186 1-299); conditions: protein: recombinant; tags: N-terminal GST; dsDNA, one strand shown
Method in brief: as §1

ETV1 = ETV1 (Homo sapiens, UniProt P50549 1-477); conditions: protein: recombinant; tags: N-terminal GST; dsDNA, one strand shown
Method in brief: as §1

ERF = target: T6, ERF (Homo sapiens, UniProt P50548 1-548); conditions: protein: recombinant; tags: N-terminal GST; dsDNA, one strand shown
T6 sequence: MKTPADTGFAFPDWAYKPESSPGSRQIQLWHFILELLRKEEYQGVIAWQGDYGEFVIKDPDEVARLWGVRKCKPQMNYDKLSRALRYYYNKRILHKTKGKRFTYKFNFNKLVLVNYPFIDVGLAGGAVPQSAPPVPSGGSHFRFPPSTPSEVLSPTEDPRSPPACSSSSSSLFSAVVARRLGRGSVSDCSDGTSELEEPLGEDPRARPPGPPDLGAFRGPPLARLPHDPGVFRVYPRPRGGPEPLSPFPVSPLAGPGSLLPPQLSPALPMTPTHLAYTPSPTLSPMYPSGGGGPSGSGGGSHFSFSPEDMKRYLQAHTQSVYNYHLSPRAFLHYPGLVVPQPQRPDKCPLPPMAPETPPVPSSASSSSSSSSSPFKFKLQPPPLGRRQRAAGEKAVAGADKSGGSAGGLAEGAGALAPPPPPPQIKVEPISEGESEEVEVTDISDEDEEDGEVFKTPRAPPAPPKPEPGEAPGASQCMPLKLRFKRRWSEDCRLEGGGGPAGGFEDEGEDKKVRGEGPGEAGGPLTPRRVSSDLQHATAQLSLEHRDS
Method in brief: as §1

ETV3L = target: T7, ETV3L (Homo sapiens, UniProt Q6ZN32 1-361); conditions: protein: recombinant; tags: N-terminal GST; dsDNA, one strand shown
T7 sequence: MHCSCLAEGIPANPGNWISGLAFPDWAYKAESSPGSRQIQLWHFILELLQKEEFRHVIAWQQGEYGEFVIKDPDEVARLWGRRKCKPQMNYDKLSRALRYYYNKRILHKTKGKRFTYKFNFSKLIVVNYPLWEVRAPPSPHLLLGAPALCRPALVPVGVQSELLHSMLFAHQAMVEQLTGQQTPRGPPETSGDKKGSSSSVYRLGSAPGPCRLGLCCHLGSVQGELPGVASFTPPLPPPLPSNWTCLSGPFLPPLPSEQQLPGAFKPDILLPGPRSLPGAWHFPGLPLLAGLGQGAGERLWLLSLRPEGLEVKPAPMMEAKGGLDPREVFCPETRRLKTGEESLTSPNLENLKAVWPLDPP
Method in brief: as §1

ETS2 = target: T8, ETS2 (Homo sapiens, UniProt P15036 1-469); conditions: protein: recombinant; tags: N-terminal GST; dsDNA, one strand shown
T8 sequence: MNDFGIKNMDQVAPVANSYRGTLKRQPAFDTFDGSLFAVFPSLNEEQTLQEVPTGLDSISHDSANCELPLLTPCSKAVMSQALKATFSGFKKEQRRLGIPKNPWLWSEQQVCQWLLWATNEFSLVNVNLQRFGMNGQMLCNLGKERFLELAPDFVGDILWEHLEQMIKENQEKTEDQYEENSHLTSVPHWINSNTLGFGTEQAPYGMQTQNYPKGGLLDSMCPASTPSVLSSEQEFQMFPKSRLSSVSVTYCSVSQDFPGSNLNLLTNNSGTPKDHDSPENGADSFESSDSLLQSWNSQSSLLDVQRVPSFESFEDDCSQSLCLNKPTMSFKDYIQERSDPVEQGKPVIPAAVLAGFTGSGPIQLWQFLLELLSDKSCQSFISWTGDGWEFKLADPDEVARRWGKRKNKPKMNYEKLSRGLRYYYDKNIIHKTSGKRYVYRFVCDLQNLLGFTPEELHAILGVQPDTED
Method in brief: as §1

SPDEF = target: T9, SPDEF (Homo sapiens, UniProt O95238 1-335); conditions: protein: recombinant; tags: N-terminal GST; dsDNA, one strand shown
T9 sequence: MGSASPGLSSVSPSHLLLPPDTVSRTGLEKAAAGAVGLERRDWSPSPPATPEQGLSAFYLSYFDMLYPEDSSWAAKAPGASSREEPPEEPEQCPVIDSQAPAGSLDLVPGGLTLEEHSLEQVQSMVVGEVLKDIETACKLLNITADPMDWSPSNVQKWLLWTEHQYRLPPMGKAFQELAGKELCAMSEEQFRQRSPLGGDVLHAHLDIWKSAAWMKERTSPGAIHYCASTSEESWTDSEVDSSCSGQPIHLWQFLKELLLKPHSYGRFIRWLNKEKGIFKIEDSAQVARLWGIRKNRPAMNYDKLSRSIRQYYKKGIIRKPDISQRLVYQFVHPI
Method in brief: as §1

ETV7 = target: T10, ETV7 (Homo sapiens, UniProt Q9Y603 1-341); conditions: protein: recombinant; tags: N-terminal GST; dsDNA, one strand shown
T10 sequence: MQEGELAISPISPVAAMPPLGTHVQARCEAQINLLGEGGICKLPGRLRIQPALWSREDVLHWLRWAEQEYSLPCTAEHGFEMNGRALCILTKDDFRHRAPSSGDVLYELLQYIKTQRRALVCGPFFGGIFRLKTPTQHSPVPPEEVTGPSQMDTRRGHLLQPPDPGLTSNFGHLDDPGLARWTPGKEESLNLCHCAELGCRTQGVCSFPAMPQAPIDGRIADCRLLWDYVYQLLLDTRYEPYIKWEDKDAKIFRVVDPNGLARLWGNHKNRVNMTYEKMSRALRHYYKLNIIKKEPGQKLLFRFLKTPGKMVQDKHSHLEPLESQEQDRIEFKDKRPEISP
Method in brief: as §1

ELF5 = target: T11, ELF5 (Homo sapiens, UniProt Q9UKW6-2 1-255); conditions: protein: recombinant; tags: N-terminal GST; dsDNA, one strand shown
T11 sequence: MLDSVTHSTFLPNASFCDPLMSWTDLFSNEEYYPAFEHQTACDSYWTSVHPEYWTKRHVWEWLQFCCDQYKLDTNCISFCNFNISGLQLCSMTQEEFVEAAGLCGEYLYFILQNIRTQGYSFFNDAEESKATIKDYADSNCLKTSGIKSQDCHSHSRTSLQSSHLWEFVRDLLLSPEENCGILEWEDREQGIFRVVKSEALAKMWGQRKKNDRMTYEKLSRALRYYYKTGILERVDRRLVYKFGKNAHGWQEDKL
Method in brief: as §1

ETV3 = target: T12, ETV3 (Homo sapiens, UniProt P41162-2 1-143); conditions: protein: recombinant; tags: N-terminal GST; dsDNA, one strand shown
T12 sequence: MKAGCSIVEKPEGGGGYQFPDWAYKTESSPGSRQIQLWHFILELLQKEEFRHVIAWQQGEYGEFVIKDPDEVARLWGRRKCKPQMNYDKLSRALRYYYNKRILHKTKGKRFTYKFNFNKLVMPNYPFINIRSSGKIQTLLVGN
Method in brief: as §1

ETV6 = ETV6 (Homo sapiens, UniProt P41212 1-452); conditions: protein: recombinant; tags: N-terminal GST; dsDNA, one strand shown
Method in brief: as §1

Sequence of ETV5 (P41161 whole entry): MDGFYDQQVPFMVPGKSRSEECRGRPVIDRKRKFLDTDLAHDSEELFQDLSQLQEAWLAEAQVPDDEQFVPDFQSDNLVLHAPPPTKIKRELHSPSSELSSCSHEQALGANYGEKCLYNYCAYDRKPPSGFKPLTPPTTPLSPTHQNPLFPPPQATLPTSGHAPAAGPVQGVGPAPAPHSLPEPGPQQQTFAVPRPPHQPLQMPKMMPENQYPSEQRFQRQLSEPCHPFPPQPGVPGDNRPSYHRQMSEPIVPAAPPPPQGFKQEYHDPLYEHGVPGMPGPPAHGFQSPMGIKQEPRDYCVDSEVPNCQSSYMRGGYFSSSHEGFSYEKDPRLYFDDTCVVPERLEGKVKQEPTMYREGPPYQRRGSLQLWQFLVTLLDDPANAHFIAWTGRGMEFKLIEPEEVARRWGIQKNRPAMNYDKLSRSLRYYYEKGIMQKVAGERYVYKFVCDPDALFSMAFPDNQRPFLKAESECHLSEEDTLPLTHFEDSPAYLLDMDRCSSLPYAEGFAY
Sequence of HSF1 (Q00613 whole entry): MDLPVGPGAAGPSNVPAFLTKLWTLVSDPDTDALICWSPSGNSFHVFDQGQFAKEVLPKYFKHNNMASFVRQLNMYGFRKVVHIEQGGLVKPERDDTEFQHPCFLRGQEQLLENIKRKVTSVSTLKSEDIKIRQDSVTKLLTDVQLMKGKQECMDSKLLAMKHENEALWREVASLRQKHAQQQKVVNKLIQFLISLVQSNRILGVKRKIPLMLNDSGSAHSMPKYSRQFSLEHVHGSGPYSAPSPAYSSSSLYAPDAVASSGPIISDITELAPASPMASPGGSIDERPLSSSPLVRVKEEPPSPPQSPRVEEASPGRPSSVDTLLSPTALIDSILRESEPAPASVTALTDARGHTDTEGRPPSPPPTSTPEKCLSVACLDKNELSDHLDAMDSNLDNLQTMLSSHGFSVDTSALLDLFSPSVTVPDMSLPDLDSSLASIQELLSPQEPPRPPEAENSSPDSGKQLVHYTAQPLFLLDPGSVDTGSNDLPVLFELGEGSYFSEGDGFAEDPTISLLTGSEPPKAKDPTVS
Sequence of ETV1 (P50549 whole entry): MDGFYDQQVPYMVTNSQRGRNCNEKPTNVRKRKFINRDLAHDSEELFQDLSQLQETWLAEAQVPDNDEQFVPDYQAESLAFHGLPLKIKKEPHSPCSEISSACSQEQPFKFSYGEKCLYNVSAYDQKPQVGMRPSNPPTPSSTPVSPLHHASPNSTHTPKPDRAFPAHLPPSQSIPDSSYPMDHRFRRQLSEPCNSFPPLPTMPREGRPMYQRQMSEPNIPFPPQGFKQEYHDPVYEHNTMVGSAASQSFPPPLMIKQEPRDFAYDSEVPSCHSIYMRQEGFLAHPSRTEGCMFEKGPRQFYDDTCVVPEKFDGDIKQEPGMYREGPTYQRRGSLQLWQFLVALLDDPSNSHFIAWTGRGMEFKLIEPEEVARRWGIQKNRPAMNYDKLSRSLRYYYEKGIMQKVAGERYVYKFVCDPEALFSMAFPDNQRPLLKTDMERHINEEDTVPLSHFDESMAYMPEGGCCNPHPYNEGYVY
Sequence of ETV6 (P41212 whole entry): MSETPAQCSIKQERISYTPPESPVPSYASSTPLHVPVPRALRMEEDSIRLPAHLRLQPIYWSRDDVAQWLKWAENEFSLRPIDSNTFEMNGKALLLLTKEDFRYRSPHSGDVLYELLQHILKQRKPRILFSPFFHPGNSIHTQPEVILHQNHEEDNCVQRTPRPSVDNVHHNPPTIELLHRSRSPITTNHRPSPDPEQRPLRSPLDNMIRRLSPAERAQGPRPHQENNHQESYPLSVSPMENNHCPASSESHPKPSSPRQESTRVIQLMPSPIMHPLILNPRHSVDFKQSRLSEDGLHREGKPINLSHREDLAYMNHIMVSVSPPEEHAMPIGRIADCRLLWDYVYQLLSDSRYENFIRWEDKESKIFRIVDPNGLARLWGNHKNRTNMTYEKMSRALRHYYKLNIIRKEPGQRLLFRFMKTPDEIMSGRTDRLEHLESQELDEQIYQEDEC
Sequence of ELF4 (Q99607 whole entry): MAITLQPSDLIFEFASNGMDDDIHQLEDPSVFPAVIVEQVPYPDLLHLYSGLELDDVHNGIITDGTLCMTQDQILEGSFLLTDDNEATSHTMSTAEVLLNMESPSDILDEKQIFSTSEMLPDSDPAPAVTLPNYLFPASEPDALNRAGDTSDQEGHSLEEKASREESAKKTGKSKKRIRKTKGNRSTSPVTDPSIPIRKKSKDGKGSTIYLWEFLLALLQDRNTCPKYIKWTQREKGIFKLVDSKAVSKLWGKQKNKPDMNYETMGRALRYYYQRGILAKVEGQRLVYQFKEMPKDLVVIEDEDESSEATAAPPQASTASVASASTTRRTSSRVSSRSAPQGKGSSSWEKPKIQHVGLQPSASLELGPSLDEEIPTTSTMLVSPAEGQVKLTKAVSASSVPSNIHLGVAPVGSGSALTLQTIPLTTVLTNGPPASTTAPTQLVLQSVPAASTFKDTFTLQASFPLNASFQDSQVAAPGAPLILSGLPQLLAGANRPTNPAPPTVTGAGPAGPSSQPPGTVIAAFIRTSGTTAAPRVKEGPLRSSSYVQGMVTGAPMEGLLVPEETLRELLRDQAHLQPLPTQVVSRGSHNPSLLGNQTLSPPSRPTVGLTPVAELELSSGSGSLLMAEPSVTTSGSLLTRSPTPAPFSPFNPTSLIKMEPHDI
Sequence of CRX (O43186 whole entry): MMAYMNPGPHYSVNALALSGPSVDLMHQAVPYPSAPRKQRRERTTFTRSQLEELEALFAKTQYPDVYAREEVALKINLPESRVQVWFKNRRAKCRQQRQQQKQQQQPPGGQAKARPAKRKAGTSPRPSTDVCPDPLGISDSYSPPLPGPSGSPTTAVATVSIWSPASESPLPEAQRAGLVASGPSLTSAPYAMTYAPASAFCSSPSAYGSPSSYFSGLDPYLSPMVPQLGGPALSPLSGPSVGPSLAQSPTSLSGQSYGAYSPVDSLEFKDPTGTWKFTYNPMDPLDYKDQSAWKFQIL

In the case of TCTTAT, the binding signal (FEV) was 1.27 fold enrichment (6-mer frequency, TF over GST control), the binding signal (ETV5) was 1.26 fold enrichment (6-mer frequency, TF over GST control) and the binding signal (HSF1) was 1.57 fold enrichment (6-mer frequency, TF over GST control). For the same sequence, the binding signal (SPIC) was 1.3 fold enrichment (6-mer frequency, TF over GST control), the binding signal (ELF4) was 1.21 fold enrichment (6-mer frequency, TF over GST control) and the binding signal (ELK4) was 1.3 fold enrichment (6-mer frequency, TF over GST control). The binding signal (ETV2) was 1.22 fold enrichment (6-mer frequency, TF over GST control), the binding signal (ELF3) was 1.36 fold enrichment (6-mer frequency, TF over GST control) and the binding signal (CRX) was 2.21 fold enrichment (6-mer frequency, TF over GST control). For the same sequence, the binding signal (ETV1) was 1.32 fold enrichment (6-mer frequency, TF over GST control), the binding signal (ERF) was 1.24 fold enrichment (6-mer frequency, TF over GST control) and the binding signal (ETV3L) was 1.29 fold enrichment (6-mer frequency, TF over GST control). The binding signal (ETS2) was 1.31 fold enrichment (6-mer frequency, TF over GST control), the binding signal (SPDEF) was 1.24 fold enrichment (6-mer frequency, TF over GST control) and the binding signal (ETV7) was 1.25 fold enrichment (6-mer frequency, TF over GST control). For the same sequence, the binding signal (ELF5) was 1.29 fold enrichment (6-mer frequency, TF over GST control), the binding signal (ETV3) was 1.23 fold enrichment (6-mer frequency, TF over GST control) and the binding signal (ETV6) was 1.3 fold enrichment (6-mer frequency, TF over GST control).
